Assay results reported in PubChem BioAssay (NCATS).
Active and inactive are the calls of the source. No rule for the calls is given here.

Test system: HIV-1 nucleocapsid protein NCp7 (binding to TG oligonucleotide)
Assay: HIV Nucleocapsid (AID 346);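 also: potency is for inhibitors that block NC binding and lower polarization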
Conditions: HIV-1 NC / fluorescein-TGTGTGTG probe, fluorescence polarization
Experimental: NCGC Assay Overview: HIV-1 nucleocapsid protein (HIV-1 NC) is a small (6.5 kDa) basic zinc-finger protein which participates in packaging of viral genomic RNA. The spacing and metal-chelating residues (3 Cys, 1 His) of the Cys-X2-Cys-X4-His-X4-Cys Zn fingers are conserved among all known retroviruses (J. Med. Chem. 1998, 41, 1371-1381). HIV-1 NC was assayed for its binding to the consensus sequence single-stranded 5'-TGTGTGTG. […] High salt was included to increase the stringency of binding and inhibitor screen. Reducing agents and zinc were present to stabilize the nucleocapsid zinc-finger protein.
NCGC Assay Protocol Summary: Buffer. Hepes pH 7.5, 250mM NaCl, 1uM ZnCl2. 0.004% polyethylene glycol 20000. TCEP (100 uM) and 2-Mercaptoethanol (5 mM), added fresh the day of the experiment. Reagents/Controls. 10 nM TG4xF only in columns 3 and 4 as negative control. 10 nM TG4xF/100 nM HIV-1 NC in columns 1, 2, 5-48. Titration of control compound NSC-13778 (from 20 mM, then 1:2) pin-transferred to column 2. Assay Steps. Two uL of reagents were dispensed to 1536-well Kalypsys black plates. The plates were centrifuged for 1 min at 1000 rpm. Compounds and controls (20 nL) were transferred via Kalypsys PinTool. The plates were incubated for 1 hr at room temperature, and then read on ViewLux (Perkin-Elmer). High-throughput CCD imager using fluorescein polarization filter set and 45 seconds exposure time.
Potency is read from the fitted curve at half-maximal effect.

Row | Structure (SMILES) | Potency
1 | CN(C)c1ncc2nc(CCc3ccccc3)c(=O)n(Cc3ccc(F)cc3)c2n1 | > 20 µM (inactive)
2 | Cc1cnc(CNc2cc(-c3cccc(NS(C)(=O)=O)c3)ncn2)cn1 | > 20 µM (inactive)
3 | COc1ccc2[nH]cc(CCNc3ncncc3-c3ccc4c(c3)OCO4)c2c1 | > 20 µM (inactive)
4 | CN(Cc1ccco1)c1nc(-c2ccc3c(c2)OCO3)nc2ccccc12 | > 20 µM (inactive)
5 | FC(F)(F)c1ccccc1-c1nc(-n2ccnc2)c2ccccc2n1 | > 20 µM (inactive)
6 | CC(=O)N1CCC2(CCCN(Cc3nccs3)C2)CC1 | > 20 µM (inactive)
7 | CCNc1ncc2nc(-c3cccc(C#N)c3)c(=O)n(Cc3cccc(OC)c3)c2n1 | 17.7 µM (inactive)
8 | CC(=O)N1CCC2(CC1)CN(c1ccccc1)C2 | > 20 µM (inactive)
9 | O=c1c(-c2ccc(F)cc2)nc2cnc(N3CCNCC3)nc2n1Cc1cccs1 | > 20 µM (inactive)
10 | CN(C)C(=O)c1ccc(-c2cc(Nc3ccccc3)ncn2)cc1 | > 20 µM (inactive)
11 | N#CCCn1c(=O)cnc2cnc(N3CCNCC3)nc21 | > 20 µM (inactive)
12 | CN1CCN(c2nc(-c3ccc4c(c3)OCO4)nc3ccccc23)CC1 | > 20 µM (inactive)
13 | COc1cccc(Cn2c(=O)c(-c3cccc(Cl)c3)nc3cncnc32)c1 | > 20 µM (inactive)
14 | CC(C)NC(=O)N1CC[C@@]2(CCCN(S(=O)(=O)c3ccccc3)C2)C1 | > 20 µM (inactive)
15 | O=c1c(-c2cc(F)cc(F)c2)nc2cnc(N3CCOCC3)nc2n1Cc1cccs1 | > 20 µM (inactive)
16 | O=C(Nc1cccc(F)c1)N1CCCC2(CCN(C(=O)c3ccncc3)CC2)C1 | > 20 µM (inactive)
17 | O=C(c1csnn1)N1CCC2(CC1)CCN(c1ccccc1)CC2 | > 20 µM (inactive)
18 | COc1ccc(-c2nc3cnc(Oc4cccc(Cl)c4)nc3n(C[C@H]3CCCO3)c2=O)cc1 | > 20 µM (inactive)
19 | CS(=O)(=O)N1CCC[C@@]2(CCN(Cc3nccs3)C2)C1 | > 20 µM (inactive)
20 | COCCn1c(=O)c(-c2cn(C)c3ccccc23)nc2cnc(OCc3ccccc3)nc21 | > 20 µM (inactive)

Row | Structure (SMILES) | Potency
21 | CC(=O)NCCNc1ncnc2ccc(-c3ccoc3)cc12 | > 20 µM (inactive)
22 | c1ccc(Nc2nc(-c3ccc4c(c3)OCO4)nc3ccccc23)cc1 | > 20 µM (inactive)
23 | CS(=O)(=O)N1CCC2(CCN(c3ccccc3)CC2)CC1 | > 20 µM (inactive)
24 | Cc1noc(C)c1-c1cc(N(C)C)ncn1 | > 20 µM (inactive)
25 | O=C(c1cc(C(F)(F)F)cc(C(F)(F)F)c1)N1CCC2(CC1)CN(c1ccccc1)C2 | > 20 µM (inactive)
26 | COc1ccc(-n2c(=O)c(-c3cccc(C#N)c3)nc3cnc(N4CCNCC4)nc32)cc1 | > 20 µM (inactive)
27 | O=C(c1csnn1)N1CCC[C@@]2(CCN(c3ccccn3)C2)C1 | > 20 µM (inactive)
28 | O=c1c(-c2ccc(F)cc2)nc2cncnc2n1Cc1ccc(F)cc1 | > 20 µM (inactive)
29 | CN(C)C(=O)c1ccc(-c2ccc3ncnc(N4CCNCC4)c3c2)cc1 | > 20 µM (inactive)
30 | N#Cc1cccc(NC(=O)N2CCC3(CC2)CCN(C(=O)c2csnn2)CC3)c1 | > 20 µM (inactive)
31 | COc1ccc2[nH]cc(CCNc3cc(-c4ccccc4C)ncn3)c2c1 | > 20 µM (inactive)
32 | O=c1cnc2cnc(Oc3ccccc3)nc2n1CCc1ccccc1 | > 20 µM (inactive)
33 | Cn1cc(-c2nc3cnc(N4CCNCC4)nc3n(CCc3ccccc3)c2=O)c2ccccc21 | > 4 µM (inactive)
34 | COCC(=O)N1CCC2(CCCN(c3ccc(-c4ccccc4)cc3)C2)CC1 | > 20 µM (inactive)
35 | O=c1c(-c2ccc(F)cc2)nc2cncnc2n1-c1ccccc1 | > 20 µM (inactive)
36 | O=C(c1ccco1)N1CCC[C@@]2(CCN(c3ccccn3)C2)C1 | > 20 µM (inactive)
37 | CN1CCN(c2ncc3nc(-c4ccccc4)c(=O)n(C)c3n2)CC1 | > 20 µM (inactive)
38 | O=S(=O)(c1ccccc1)N1CCC2(CCN(Cc3nccs3)CC2)CC1 | > 20 µM (inactive)
39 | O=C(c1csnn1)N1CCC2(CC1)CN(c1ccncc1)C2 | > 20 µM (inactive)
40 | O=c1cnc2cnc(Oc3cccc(Cl)c3)nc2n1Cc1ccc(F)cc1 | > 20 µM (inactive)
